“And” between values parts separate entries of the source, which are not always exact repeats. Equal entries are not always repeated. About 79,000 compounds went through this panel and 15% of them were active in at least one assay; those are over-represented in the sample as a whole. No stated cut-off is given here; in the data, active means growth inhibition above about 70%; inactive means the rest.
How the values were obtained:
[1] = NCI Yeast Anticancer Drug Screen. Data for the rad50 strain (AID 155);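 further: 0% = growth of vehicle-only cultures of the same strain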; conditions: S. cerevisiae rad50 strain growth inhibition; at 50.0 µM; stronger effect = higher value
How it was run: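 Cells are treated with compound, grown, and their growth is then scored against vehicle-only cultures of the same repair-deficient yeast strain.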

[2] = NCI Yeast Anticancer Drug Screen. Data for the mec2-1 strain (AID 157); conditions: S. cerevisiae mec2-1 strain, at 50.0 µM, stronger effect = higher value
How it was run: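 Growth inhibition is read against vehicle-treated controls after compound exposure of the mec2-1 yeast strain, which is defective in DNA damage repair or cell cycle control.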

[3] = NCI Yeast Anticancer Drug Screen. Data for the sgs1 mgt1 strain (AID 161);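 further: 0% = growth of cultures given vehicle only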; conditions: S. cerevisiae sgs1 mgt1 strain, at 50.0 µM, stronger effect = higher value
How it was run: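 This yeast growth screen uses a strain with defined DNA-repair lesions; compound-treated growth is compared with vehicle-treated growth.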

[4] = NCI Yeast Anticancer Drug Screen. Data for the cln2 rad14 strain (AID 165);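 further: 0% = growth equal to vehicle treated cultures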; conditions: S. cerevisiae cln2 rad14 strain, at 50.0 µM, stronger effect = higher value
How it was run: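 Growth inhibition, relative to vehicle-treated controls, is the read-out. The test organism is a yeast strain with defined genetic alterations, cln2 rad14.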

[5] = NCI Yeast Anticancer Drug Screen. Data for the bub3 strain (AID 167); conditions: S. cerevisiae bub3 mutant strain, at 50.0 µM, stronger effect = higher value
How it was run: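 Part of a panel of yeast mutants defective in DNA damage repair or cell cycle regulation. Each strain is grown with compound, and inhibition is calculated relative to solvent-treated cultures.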

[6] = NCI Yeast Anticancer Drug Screen. Data for the mlh1 rad18 strain (AID 175); conditions: S. cerevisiae mlh1 rad18 strain growth inhibition; at 50.0 µM; stronger effect = higher value
How it was run: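 Cells of a genetically altered yeast strain, deficient in DNA damage repair, were treated with compound. Their growth was then compared with that of vehicle-treated cultures to give inhibition.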

Measured: growth inhibition

CCCC(C)C1C(=O)N(C)C(=O)N(C)C1=O (stereo not given)
inactive: [1] 14.2% | [2] -1% | [3] 11.4% | [4] 9.9% | [5] -4.75% | [6] 14.9%

CCOP(=S)(OCC)OCC1OC(OC)C2OC(C)(C)OC12 (stereo not given)
inactive: [1] -26.2% | [2] 1.9% | [3] -2.45% | [4] -35.4% | [5] 11.8% | [6] 4.4%

CCC(CC)(COC(=O)C(O)(c1ccccc1)c1ccccc1)C[N+](C)(C)C
inactive: [1] -4.45% | [2] -2.85% | [3] 1% | [4] -24.9% | [5] 0.5% | [6] -12.7%

CC12CCC(O)CC1CCC1C2CCC2(C)C(c3ccc(=O)oc3)CC3OC312 (stereo not given)
inactive: [1] 35.5% | [2] 31.5% | [3] 66.5% | [4] 48.5% | [5] 48.6% | [6] 60.9%

CC1CCC2C(C)C3C(CC4C5CC=C6CC(OC7OC(CO)C(O)C(OC8OC(CO)C(O)C(O)C8O)C7OC7OC(C)C(O)C(O)C7O)CCC6(C)C5CCC43C)N2C1 (stereo not given)
inactive: [1] -3.25% and 9.1% | [2] 11.8% and -8.5% | [3] -5.75% and 10.2% | [4] -6.3% and -9.3% | [5] -1.65% and 1.95% | [6] 36.5% and 15.3%

COC(=O)C1(C(=O)OC)ON1C(C)(C)C (stereo not given)
inactive: [1] -48.5% | [2] -17.6% | [3] -17.6% | [4] -57.8% | [5] -5% | [6] -11.6%

O=C(Cc1ccccc1)OCc1ccco1
inactive: [1] 6.9% | [2] -23.9% | [3] -30% | [4] -41.5% | [5] 13.4% | [6] -4.7%

Cc1c(Cl)cccc1NC(=O)C(=O)C1C(=O)NC(=O)NC1=O
inactive: [1] -10.8% | [2] -10.8% | [3] -13.8% | [4] -6% | [5] -17.8% | [6] -17.9%

Clc1ccc(N=P(c2ccccc2)(c2ccccc2)c2ccccc2)cc1.[Cl][Co][Cl]
inactive: [1] 49% | [2] 11.1% | [3] 44.5% | [4] 18.1% | [5] 22.1% | [6] 14.6%

CP(O)(=S)C1CCCCC1 (stereo not given) (tested in a mixture with another compound)
inactive: [1] 26.8% | [2] 1.1% | [3] -4.85% | [4] 5.3% | [5] 18.7% | [6] 13.8%

O=C(Nc1ccc(O)cc1)c1c(O)[nH]c(=S)[nH]c1=O
inactive: [1] -11.7% | [2] -13.1% | [3] 6.25% | [4] -56.5% | [5] 1.7% | [6] 4.65%

CCCC[P+](C#Cc1ccccc1)(CCCC)CCCC
inactive: [1] 8.65% | [2] 3.5% | [3] 9.5% | [4] 3.75% | [5] -3.2% | [6] 2%

O=[P+](O)C(O)c1ccccc1 (stereo not given)
inactive: [1] -20.6% | [2] -27.9% | [3] -14.1% | [4] 4.9% | [5] -10.8% | [6] -7.7%

CN(C)CCNC(=O)c1cc(COC(=O)N(CCCl)CCCl)ccc1[N+](=O)[O-]
inactive: [1] 38.2% | [2] 36.9% | [3] 56.1% | [4] 28.1% | [5] 35.8% | [6] 56.8%

CCOP(=O)(OCC)C1CCC(=O)O1 (stereo not given)
inactive: [1] -14.2% | [2] -20.2% | [3] -14% | [4] 12.4% | [5] 10.6% | [6] 10.6%

NC(=O)C(Cl)(Cl)CCl
inactive: [1] 14.7% | [2] -34.5% | [3] -12.4% | [4] 1.5% | [5] -2.5% | [6] 6.65%

COc1ccc(NC(=O)/C(=N/NC(N)=S)C2C(=O)NC(=S)NC2=O)c(OC)c1
inactive: [1] -17.4% | [2] -4% | [3] -4.55% | [4] -21.9% | [5] -8.9% | [6] -25%

O=C(CCC(=O)Oc1ccc(S(=O)(=O)F)cc1)Oc1ccc(S(=O)(=O)F)cc1
inactive: [1] 49.1% | [2] 15.3% | [3] 44.3% | [4] 26.1% | [5] 7.65% | [6] 9.8%

COC(=O)C1=C(N2CCCC2)C2c3ccccc3SC12C(=O)OC (stereo not given)
inactive: [1] 20.1% | [2] 10.8% | [3] -0.25% | [4] 0.7% | [5] 14.2% | [6] 9.3%

COC(CN1CCOCCOCCOCC1)CN1CCOCCOCCOCC1
inactive: [1] -9.3% | [2] -6.55% | [3] -29.1% | [4] 15.4% | [5] 14.2% | [6] -17.8%

Reference: PubChem BioAssay (NCI)
